Bioassay records (PubChem BioAssay)
ADAM10 inh: ADAM10 inhibition, QFRET primary screen; inhibition, % at 7 µM; recombinant ADAM10, EDANS/DABCYL FRET peptide cleavage, 3 h; 0.62% of 370,000 active;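 active = inhibition above a per-campaign cutoff equal to the mean of compounds falling between control-based bounds plus 3 SD, cut at about 20% in these data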;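 also: 0% = DMSO wells while the 100% control is not disclosed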
MPTP block: blocks calcium-induced mitochondrial swelling. isolated mouse mitochondria, Ca2+ swelling absorbance, 30 min. inhibition, % at 10 µM. 1.4% of 360,000 active;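 active = inhibition of 50% or more, scaled per plate between neutral and stimulator controls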;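 also: 0% = DMSO wells given calcium and 100% = 1 mM EGTA wells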
rCAG RNA binder: binds r(CAG) RNA repeats. r(CAG) RNA repeat, TO-PRO-1 dye displacement fluorescence. inhibition, % at 3 µM. 1.3% of 370,000 active. AID 651821;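 active = inhibition above the plate cutoff, the mean of all test compounds on that plate plus 3 SD, cut at about 35% in these data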;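 also: 0% = DMSO alone and 100% = 100 µM mitoxantrone as full dye displacement; higher means more dye released from RNA so lower well fluorescence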
ADAM17 inh: ADAM17 inhibition, QFRET primary screen | P78536 | recombinant ADAM17, EDANS/DABCYL FRET peptide cleavage | inhibition, % at 6.95 µM | 0.83% of 370,000 active | AID 720648;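 active = inhibition above the mean of compounds lying between control limits plus 3 SD, set per campaign, cut at about 8.5% in these data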;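 also: 0% = DMSO-only wells as the low control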
proKLK7 act: proKLK7 (human) activation, primary screen; P49862; purified proKLK7, EDANS-DABCYL substrate fluorescence; 100% is mature enzyme control, 0% vehicle; activation, % at 7 µM; 0.9% of 370,000 active; AID 652039;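 active = activation above the mean of all tested compounds plus 3 SD, computed per campaign excluding outliers beyond control limits, cut at about 13% in these data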
DSG3 Ab inh: human desmoglein-3 autoantibody binding inhibition; DSG3-coupled beads, scFv-anti-DSG3-GFP binding, flow cytometry; active compounds read low; 0.48% of 310,000 active; binding (percent of control), % at 10 µM;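 active = binding more than 3 SD below its plate's average and above zero; inconclusive = below that plate limit but binding exactly zero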;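 also: hits lower antibody fragment binding to DSG3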
Target sequence (P32926 whole entry, looked up, the tested form may be a part): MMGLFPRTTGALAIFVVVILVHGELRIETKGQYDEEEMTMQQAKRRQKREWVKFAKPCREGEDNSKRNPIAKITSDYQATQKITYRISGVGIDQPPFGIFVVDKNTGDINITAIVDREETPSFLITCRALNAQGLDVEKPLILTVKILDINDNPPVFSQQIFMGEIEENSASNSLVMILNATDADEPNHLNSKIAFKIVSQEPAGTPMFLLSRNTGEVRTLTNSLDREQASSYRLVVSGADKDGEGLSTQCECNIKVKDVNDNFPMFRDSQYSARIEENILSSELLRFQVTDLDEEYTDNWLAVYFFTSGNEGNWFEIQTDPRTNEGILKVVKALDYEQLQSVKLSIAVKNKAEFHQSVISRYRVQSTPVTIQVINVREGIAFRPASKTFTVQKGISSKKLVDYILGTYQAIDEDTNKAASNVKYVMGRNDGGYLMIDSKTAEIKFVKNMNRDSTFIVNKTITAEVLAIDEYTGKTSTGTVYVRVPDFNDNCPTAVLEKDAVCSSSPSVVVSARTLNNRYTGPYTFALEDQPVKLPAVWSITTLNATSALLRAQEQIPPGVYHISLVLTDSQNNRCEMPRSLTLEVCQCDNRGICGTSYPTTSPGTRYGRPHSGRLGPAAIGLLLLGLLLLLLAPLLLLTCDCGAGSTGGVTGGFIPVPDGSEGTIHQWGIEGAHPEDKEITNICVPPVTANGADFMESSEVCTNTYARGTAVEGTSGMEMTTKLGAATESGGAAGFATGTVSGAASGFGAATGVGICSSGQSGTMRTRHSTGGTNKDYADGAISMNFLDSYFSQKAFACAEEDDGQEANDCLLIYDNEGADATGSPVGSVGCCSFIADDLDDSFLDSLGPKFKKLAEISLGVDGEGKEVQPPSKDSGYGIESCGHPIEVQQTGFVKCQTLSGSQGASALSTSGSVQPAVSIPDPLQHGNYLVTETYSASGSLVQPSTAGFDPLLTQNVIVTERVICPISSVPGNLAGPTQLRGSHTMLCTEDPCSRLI
ADAM10 ctr: inhibits human ADAM10 in ADAM17 exosite counter-screen; 47% of 2,900 active; recombinant ADAM10, EDANS/DABCYL FRET peptide cleavage, 3 h; inhibition, % at 6.95 µM; shares compounds with ADAM17 inh;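 active = mean inhibition over the triplicate runs exceeds the activity threshold set in the earlier primary screen, cut at about 20% in these data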;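 also: 0% = DMSO wells and 100% = marimastat wells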
ADAM17 confirm: confirmation of inhibitors of human ADAM17; shares compounds with ADAM17 inh; recombinant ADAM17, EDANS/DABCYL QFRET peptide cleavage; 65% of 2,900 active; inhibition, % at 6.95 µM; AID 743257;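 active = mean inhibition across replicates above the hit cutoff set in the primary screen, cut at about 8.5% in these data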;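 also: 0% = DMSO wells and 100% = marimastat wells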
The depositor's hits bear a star; i = inactive; ? = inconclusive; . = no result given. Most compounds without a hit are left out; they make up all but 4.7% or so of the library.

SMILES	ADAM10 inh	MPTP block	rCAG RNA binder	ADAM17 inh	proKLK7 act	DSG3 Ab inh	ADAM10 ctr	ADAM17 confirm
C#CCN(Cc1ccco1)C(=O)c1nnc2c3ccccc3n(S(=O)(=O)c3ccc(C)cc3)c2n1	-42	.	16	-8	-1	.	.	.
COc1ccc(CNCC#Cc2ccccc2)cc1	3	.	1	3	0	.	.	.
CC(C)[C@H](NS(=O)(=O)c1ccccc1)C(=O)OCc1cc([N+](=O)[O-])cc2c1OCOC2	13	-3	-1	7	-1	97	.	.
Cc1ccc(S(=O)(=O)Nc2cccc3c2O[C@H](CN(C)Cc2ccc(-c4ccccc4)cc2)[C@@H](C)CN([C@H](C)CO)C3=O)cc1	24*	-2	13	13*	1	100	44*	24*
N=c1c(C(=O)NCc2ccc(F)cc2)cc2c(=O)n3ccccc3nc2n1CCCN1CCOCC1	i	-4	2	-436	5	117	.	.
CCC(C)C1/C=C\CC(NC(=O)OCC2c3ccccc3-c3ccccc32)CC(=O)N1Cc1ccccc1 (stereo not given)	.	-3	.	.	.	98	.	.
O=C(CN1C(=O)NC2(CCc3ccccc32)C1=O)Nc1ccccc1Cl (stereo not given)	-1	-1	3	4	0	.	.	.
COc1ccc(-n2cc(C(=O)c3cc(Cl)ccc3O)cc(C#N)c2=O)cc1	-13	0	15	0	1	106	.	.
CCOC(=O)c1cc([N+](=O)[O-])cc([N+](=O)[O-])c1Sc1ncnc2nc[nH]c12	-5	-1	6	-1	0	86	.	.
COc1ccc(-c2noc(C3CCCN(C(=O)Nc4ccc(C)c(F)c4)C3)n2)cc1 (stereo not given)	5	.	5	9.8*	0	.	18	9.2*
COCC(C)n1c(C)cc(C(=O)CSc2nnc(Nc3ccccc3F)s2)c1C (stereo not given)	15	0	9	15*	1	103	1	2
CC(=O)Nc1ccc(S(=O)(=O)Nc2nccs2)cc1	-1	0	-3	-3	-1	102	.	.
CC(=O)Nc1ccc(CN(C)c2c(C)nc3ccc(C(=O)Nc4ccc(Cl)c(Cl)c4)cn23)cc1	-2	3	7	2	-1	.	.	.
COC(=O)[C@H](C(C)C)N(CCc1cn(CC2CCCCC2)nn1)S(=O)(=O)c1ccc(F)cc1Br	15	.	0	7	0	.	.	.
COc1ccc(N2CCN(C(=O)CCC(=O)N3CCOc4ccc(Cl)cc43)CC2)cc1	11	1	2	11*	0	108	29*	8
COc1ccc(NC(=O)c2cc(-c3ccccc3Cl)on2)cc1	1	-1	1	-4	-2	135	.	.
CSCCC(NC(=O)c1cccc(S(=O)(=O)N2CCOCC2)c1)c1nc2ccccc2[nH]1 (stereo not given)	3	0	3	10*	0	104	14	7
C=CCN1C(=O)[C@@H](CC(=O)NCCc2ccccc2OC)[C@]2(C(=O)OC)CCCCC=C12	-2	.	2	-3	0	.	.	.
O=c1oc2ccc(NS(=O)(=O)c3cccc4cccnc34)cc2s1	4	-1	25	12*	0	121	6	7
Cc1ccc2nc3n(c(=O)c2c1)-c1ccc(Cl)cc1C(=O)NC3Cc1ccccc1 (stereo not given)	2	.	4	11*	-1	.	-9	-1
Cc1cc(OCC(=O)NC(Cc2ccc(Cl)cc2)C(=O)O)c2c(C)cc(=O)oc2c1 (stereo not given)	-354	0	22	-82	4	102	.	.
Cc1cc(C(=O)COC(=O)CC2Sc3ccccc3NC2=O)c(C)n1-c1ccc(Br)cc1 (stereo not given)	13	-2	11	8.8*	-1	.	7	8
CCN1/C(=C\C=C(C(C)=O)C(C)=O)Sc2ccccc21	12	0	-68	10*	0	101	18	9.1*
COC(=O)c1cccc(Cn2c(Cl)c(/C=N/Nc3ccccc3C)sc2=O)c1	14	3	13	9.5*	-1	98	20	12*
C=CCNC(=S)N/N=C/c1ccc(-c2cc(Cl)ccc2Cl)o1	-2	-2	7	-1	1	104	.	.
SMILES	ADAM10 inh	MPTP block	rCAG RNA binder	ADAM17 inh	proKLK7 act	DSG3 Ab inh	ADAM10 ctr	ADAM17 confirm
CCN(CC)S(=O)(=O)c1ccc(OC)c(NC(=O)c2ccc(OC)c([N+](=O)[O-])c2)c1	13	0	10	13*	0	111	0	1
CCOc1cc(N2CCOCC2)c(OCC)cc1NC(=O)CN1C(=O)NC2(CCc3ccccc32)C1=O (stereo not given)	10	1	5	8.8*	0	103	5	4
COc1cccc(C(=O)COc2cccc(NC(=O)c3ccco3)c2)c1	6	-1	2	9.2*	-1	101	7	7
CCN(CC(=O)Nc1c(F)cccc1F)C(=O)c1ccc(S(=O)(=O)N2CCC(C)CC2)cc1	12	3	-2	10*	0	104	10	7
COc1ccc(NC(=O)N(C)C[C@H]2Oc3ccc(NC(=O)Nc4ccc(C(F)(F)F)cc4)cc3C(=O)N([C@H](C)CO)C[C@@H]2C)cc1	14	0	7	8.7*	0	97	36*	18*
CCN(CC)C(=O)C1CCCN(C(=O)c2cc(COc3ccc4ncccc4c3)on2)C1 (stereo not given)	-10	4	-7	-3	0	90	.	.
COc1ccc(CCN2CC(=O)NC(=O)C2)cc1OC	-21	-1	0	-8	0	100	.	.
CCC(C)NC(=O)C1CCC(CNS(=O)(=O)c2cccc3nsnc23)CC1 (stereo not given)	.	1	.	.	.	.	.	.
CC1CCCCN1S(=O)(=O)c1ccc(C(=O)Nc2nnc(-c3ccncc3)o2)cc1 (stereo not given)	0	-1	14	4	0	103	.	.
Cc1cc(F)cc(-c2cc(C(=O)NCc3cccc(Cl)c3)[nH]n2)c1	12	23	3	9.1*	0	.	6	2
Cc1ccc(NC(=O)[C@@H]2O[C@H](CO)[C@@H](O)[C@H]2O)cc1C(F)(F)F	3	0	0	-1	0	.	.	.
Cc1cc(C)cc(-n2c(SCC(=O)NCc3ccco3)nc3ccccc3c2=O)c1	-1	-3	4	10*	0	101	9	8.7*
CCCC1(CCC)NC(=O)N(CC(=O)Nc2ccc(Cl)c(S(=O)(=O)N3CCOCC3)c2)C1=O	16	0	5	15*	0	92	3	2
